PubChem BioAssay

Experiments:
[1] = tested on: Human papillomavirus type 1a protein E7 (residues 44-93); test: small molecules binding HPV E7 44-93 – biochemical, small-molecule microarray, residues 44-93, 635 nm fluorescence, primary screen (AID 1108); details: fluorescence 635 nm, higher = more signal;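 further: E7 fragment applied at 1 µg/mL in TBST for 1 h at 4 C; score combines spot fluorescence with its signal to noise ratio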
[2] = hepatitis C replication reporter changes, two-sided – Huh7 cells, luciferase reporter, HCV replication inhibitor project, primary screen (AID 1109); details: Huh7 HCV replicon luciferase reporter, 48 h; higher = more signal;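 further: huh7 hepatoma cells harbouring a luciferase neomycin HCV replicon reporter; luciferase luminescence as measure of HCV replicon replication; test concentration not given here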
[3] = target: Left-right determination factor 2 (Homo sapiens) (UniProt O00292); test: small molecules binding LEFTY2 protein – biochemical, small-molecule microarray, 635 nm fluorescence scan, primary screen (AID 1110); details: higher = more signal
Sequence of Left-right determination factor 2 (Homo sapiens) (O00292 whole entry, looked up): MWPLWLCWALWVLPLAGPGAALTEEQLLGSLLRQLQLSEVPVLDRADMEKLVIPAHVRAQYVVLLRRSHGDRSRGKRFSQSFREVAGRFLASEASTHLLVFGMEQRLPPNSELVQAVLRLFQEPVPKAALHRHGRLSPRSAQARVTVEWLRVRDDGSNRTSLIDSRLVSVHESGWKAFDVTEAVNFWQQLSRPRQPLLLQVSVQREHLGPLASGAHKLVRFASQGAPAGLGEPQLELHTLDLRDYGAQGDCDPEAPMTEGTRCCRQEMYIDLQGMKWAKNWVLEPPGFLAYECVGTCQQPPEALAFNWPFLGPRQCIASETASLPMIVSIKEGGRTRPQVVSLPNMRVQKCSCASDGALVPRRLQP

[4] = target: Calmodulin-1 (Homo sapiens) (UniProt P0DP23); test: small molecules binding calmodulin-1 with EGTA – biochemical, small-molecule microarray, Cy5-labelled CALM1, profiling panel (AID 1111); details: Cy5-CALM1 binding fluorescence, higher = more signal;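 further: labelled calmodulin applied in Tris saline Tween buffer holding calcium plus EGTA and DTT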
[5] = target: Calmodulin-1 (Homo sapiens) (UniProt P0DP23); test: small molecules binding Ca-loaded calmodulin-1 – biochemical, small-molecule microarray, Cy5-labelled CALM1, plus calcium, artefact control for SMM control-protein annotation, profiling panel (AID 1112); details: Cy5-CALM1 binding fluorescence, higher = more signal;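 further: score merges spot fluorescence with signal to noise from triplicate slides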
[6] = probe aWnt5a binding to arrayed compounds – biochemical, biotinylated probe, 635/667 nm fluorescence, primary screen (AID 1113); details: small-molecule microarray, higher = more signal;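 further: score merges 667 nm fluorescence intensity with signal-to-noise per printed feature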
[7] = probe aShh binding to arrayed compounds – biochemical, biotinylated probe, 635/667 nm fluorescence, primary screen (AID 1114); details: small-molecule microarray, higher = more signal;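 further: probe is biotin-labelled aShh protein from a stem cell growth factor screen; measures binding of labelled protein to compounds printed on the slide; score merges feature fluorescence at 667 nm with signal-to-noise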
[8] = probe aNog binding to arrayed compounds – biochemical, biotinylated probe, 635/667 nm fluorescence, primary screen (AID 1115); details: small-molecule microarray, higher = more signal;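 further: probe is biotinylated aNog protein used at 0.15 µg/mL for 1 h at 4 C; z-score combines 667 nm fluorescence of each spot with its signal to noise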
[9] = target: Torsin-1A-interacting protein 1 (Homo sapiens) (UniProt Q5JTV8); test: compound microarray binding of lysate hLAP1 – cell lysate, small-molecule microarray, COS7 lysate, 635/667 nm fluorescence, primary screen (AID 1116); details: 635 nm fluorescence, higher = more signal
Sequence of Torsin-1A-interacting protein 1 (Homo sapiens) (Q5JTV8 whole entry, looked up): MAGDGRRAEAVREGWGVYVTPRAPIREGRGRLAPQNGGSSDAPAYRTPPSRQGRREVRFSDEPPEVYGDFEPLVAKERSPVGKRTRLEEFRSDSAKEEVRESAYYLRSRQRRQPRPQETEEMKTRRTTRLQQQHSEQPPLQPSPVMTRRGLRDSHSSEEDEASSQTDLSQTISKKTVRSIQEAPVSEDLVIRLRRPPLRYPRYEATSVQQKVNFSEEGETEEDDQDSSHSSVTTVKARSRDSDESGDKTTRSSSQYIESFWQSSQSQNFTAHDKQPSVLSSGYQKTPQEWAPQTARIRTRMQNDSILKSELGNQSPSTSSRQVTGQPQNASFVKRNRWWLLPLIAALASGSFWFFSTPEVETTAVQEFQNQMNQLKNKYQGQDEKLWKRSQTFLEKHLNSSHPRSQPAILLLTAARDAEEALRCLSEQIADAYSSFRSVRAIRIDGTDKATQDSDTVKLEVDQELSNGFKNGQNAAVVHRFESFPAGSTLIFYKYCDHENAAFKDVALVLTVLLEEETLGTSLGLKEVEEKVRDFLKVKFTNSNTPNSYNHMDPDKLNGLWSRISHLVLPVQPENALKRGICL

[10] = target: Alpha-bungarotoxin (Bungarus multicinctus) (UniProt P60615); test: compounds binding labelled alpha-BTX control protein – biochemical, small-molecule microarray, Alexa647 label, 635/667 nm fluorescence, artefact control for SMM control protein annotation, profiling panel (AID 1117); details: alpha-BTX-A647 binding fluorescence, higher = more signal
Sequence of Alpha-bungarotoxin (Bungarus multicinctus) (P60615 whole entry, looked up): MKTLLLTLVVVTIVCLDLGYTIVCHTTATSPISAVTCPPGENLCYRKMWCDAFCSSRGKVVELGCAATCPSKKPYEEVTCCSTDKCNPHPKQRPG

Structure (SMILES) | composite z-score [1] | z-score [2] | composite z-score [3] | composite z-score [4] | composite z-score [5] | composite z-score [6] | composite z-score [7] | composite z-score [8] | composite z-score [9] | composite z-score [10]
[N-]=[N+]=NCc1ccccc1C[C@]1(C(=O)NCc2ccccc2)N=C(c2ccc(OCCCO)cc2)O[C@H]1c1ccccc1CN=[N+]=[N-] | 1.42 | -2.3 | -0.578 | 1.36 | 0.533 | 0.0474 | 0.338 | -0.0439 | 1.9 | 1.87
COCCOC(=O)N1C(=O)[C@@]2(c3cc(C#CCNC(N)=O)ccc31)[C@H](C(=O)NC[C@H](O)c1ccccc1)[C@H]1C(=O)O[C@H](c3ccccc3)[C@H](c3ccccc3)N1[C@@H]2c1ccc(OCCO)cc1 | 1.11 | 0.724 | 0.319 | 0.565 | 0.442 | -0.0459 | 0.13 | 1.09 | 1.47 | 0.41
C=CC[C@]1(C(=O)NCCCOC)N=C(c2ccc(OCCCO)cc2)O[C@H]1c1ccccc1 | 1.44 | -1.53 | -0.916 | 0.287 | -0.484 | 0.108 | -0.0626 | 0.328 | 1.03 | -0.0901
COC(=O)[C@]1(CO)N=C(c2ccc(OCCCO)cc2)O[C@@H]1c1ccccc1CN=[N+]=[N-] | -0.0942 | 0.606 | -0.266 | -0.738 | -0.0036 | -0.145 | 0.0611 | -0.0007 | 0.751 | -0.0756
C=C(COC)/C(=C/C[C@@H](OC(C)=O)c1ccccc1OCCO)c1cc(C(=O)OC)ccc1OC | 1.3 | -2.3 | -0.145 | -0.249 | -0.808 | -0.1 | 0.0469 | 0.0502 | 1.46 | 0.324
COCCOC(=O)N1C(=O)[C@@]2(c3ccccc31)[C@H](c1ccc(OCCO)cc1)N1[C@H](c3ccccc3)[C@H](c3ccccc3)OC(=O)[C@H]1[C@@H]2C(=O)N1CCN(c2ncccn2)CC1 | 1.41 | -1.47 | 1.06 | 1.51 | 0.039 | -0.001 | -0.043 | 0.998 | 1.5 | 1.26
NCCCC[C@@H]1NC(=O)[C@H]2C[C@@H](C(=O)NCc3ccc(F)cc3)[C@@H](c3cccc(OCCO)c3)N2C1=O | 1.43 | -2.1 | 1.13 | 0.986 | -0.75 | 0.0077 | -0.0119 | 0.127 | 1.92 | 0.538
NC(=O)NCC#Cc1ccc2c(c1)[C@]1(C(=O)N2)[C@H](C(=O)Nc2nc3ccccc3s2)[C@H]2C(=O)O[C@H](c3ccccc3)[C@H](c3ccccc3)N2[C@@H]1c1ccc(OCCO)cc1 | 0.537 | -0.942 | -0.828 | 0.84 | 0.417 | 0.0108 | -0.151 | -0.464 | 0.281 | 0.9
CN(C)CCCNC(=O)[C@@H]1c2ccccc2C(=O)N(C2Cc3ccccc3C2)[C@H]1c1ccc(CO)cc1 | 1.1 | -1.9 | -0.625 | -0.0693 | -0.875 | 0.0436 | 0.0766 | 0.467 | 0.814 | 0.438
COC(=O)C1=CC(CCCO)=CC(C2CC2)N(Cc2cccc(OC(F)(F)F)c2)C=C1C(=O)OC (stereo not given) | 1.43 | -1.46 | -0.724 | 0.302 | 0.364 | 0.0077 | -0.0035 | 0.374 | -0.302 | 0.0939
O=C1N(Cc2ccccc2)c2ccccc2[C@H]2OC(c3ccc(OCCCO)cc3)=N[C@@]12Cc1ccccc1 | 1.03 | -2.48 | -0.116 | 0.244 | -0.0364 | 0.067 | 1.06 | 0.798 | 0.498 | 1.81
C=CC[C@@]1(C(=O)O)N=C(c2ccc(OCCCO)cc2)O[C@@H]1c1ccccc1CN=[N+]=[N-] | 0.895 | -1.99 | 0.461 | 1.83 | 0.608 | 0.115 | -0.0119 | 0.0139 | 0.976 | 0.974
C=C(CCCC)C(=O)CC[C@H](OC(=O)c1cccnc1)c1ccc(CO)o1 | 1.07 | -1.26 | 1.16 | 0.223 | -0.183 | -0.0462 | 0.191 | -0.116 | 0.706 | 0.542
O=C1NC(=O)C2C1C=CC(C(O)c1ccc(F)cc1)N2Nc1ccccn1 (stereo not given) | 0.164 | 0.305 | -0.0392 | 0.0754 | -0.255 | -0.124 | 0.0684 | 0.147 | 0.513 | 0.349
COCCOC(=O)N1C(=O)[C@@]2(c3cc(C#CC4=CCCCC4)ccc31)[C@H](c1ccc(OCCO)cc1)N1[C@H](c3ccccc3)[C@H](c3ccccc3)OC(=O)[C@H]1[C@@H]2C(=O)N1CCCCCCC1 | 0.67 | -1.13 | 0.853 | 0.643 | 0.758 | 0.267 | 1.44 | 1.33 | 1.91 | 1.9
CCCCC(O)C1C=CC2C(=O)NC(=O)C2N1Nc1ccccn1 (stereo not given) | -0.382 | -1.11 | 0.132 | -0.0937 | -0.466 | -0.1 | 0.25 | 0.289 | 0.233 | 0.275
C=CCOC(=O)[C@H]1[C@@H]2C(=O)O[C@@H](c3ccccc3)[C@@H](c3ccccc3)N2[C@@H](c2ccc(OCCOC(=O)[C@H]3C[C@H]4C(=O)NCC(=O)N4[C@H]3c3ccc(O)cc3)cc2)[C@]12C(=O)Nc1ccc(I)cc12 | 0.429 | -1.58 | 0.788 | 0.275 | 0.295 | -0.1 | -0.367 | -0.158 | 0.365 | -0.303
C=CCC(OC(C)=O)[C@@H]1[C@@H](N(Cc2cc3ccccc3o2)C(=O)Cc2ccc(OC)cc2)c2cc(OCCCO)ccc2N1C(=O)Cc1ccc(OC)cc1 (stereo not given in full) | -0.133 | 0.028 | -0.0735 | -0.211 | 0.158 | -0.0981 | -0.0626 | -0.303 | -0.0544 | 0.673
COCCOC(=O)N1C(=O)[C@@]2(c3ccccc31)[C@H](C(=O)N1CCCCCCC1)[C@H]1C(=O)O[C@H](c3ccccc3)[C@H](c3ccccc3)N1[C@@H]2c1ccc(O)cc1 | 1.4 | -1.06 | 1.17 | 2.73 | 1.56 | 1.39 | 1.04 | 2.12 | 5.09 | 3.37
CN(C)CCCNC(=O)[C@@]1(Cc2ccccc2I)c2ccccc2C(=O)N(Cc2ccccc2)[C@H]1c1ccc(CO)cc1 | 1.41 | -3.36 | 0.189 | -0.489 | -0.636 | 0.22 | -0.32 | 0.84 | 1.21 | 0.542
CCc1cccc(NC(=O)O[C@H]2[C@H](OC(=O)Nc3ccc4c(c3)OCO4)[C@H](OC(=O)Nc3ccc4c(c3)OCO4)[C@@H](OC)O[C@@H]2CO)c1 | 1.47 | -0.548 | -0.263 | 0.949 | -0.943 | -0.0087 | 0.131 | -0.312 | 0.154 | 1.18
COc1cccc(OC)c1C(=O)O[C@H]1[C@@H]2OC(=O)[C@H](Cc3cccc(Br)c3)C/C=C/C[C@@H](Cc3cccc(Br)c3)C(=O)O[C@H]2[C@@H](OC)O[C@@H]1CO | 0.479 | -2.37 | 0.309 | -0.108 | -0.0545 | -0.0869 | 0.111 | 0.113 | 0.482 | 0.528
COCC1=C([C@H](O)CCc2ccccc2)[C@H](CO)n2c(=O)n(-c3ccccc3)c(=O)n2C1 | -0.253 | -0.482 | 0.292 | -0.357 | -0.764 | -0.175 | -0.0553 | -0.0927 | -0.103 | -0.349
COC(=O)[C@H](Cc1ccc(O)cc1)N1CC2=CCCC=C[C@@H]2[C@H]1[C@H](O)Cc1ccccc1 | -0.615 | -0.798 | 0.45 | -0.197 | -0.757 | -0.157 | -0.138 | -0.292 | 0.0548 | 0.0212
CCOC(=O)C1=CC[C@@H](c2ccccc2)N(S(=O)(=O)C[Si](C)(C)C)[C@H]1c1ccccc1 | 1.38 | -0.61 | 0.618 | 1.36 | 0.391 | 0.105 | -0.2 | 0.509 | 1.02 | 1.02
C[C@H]1C2[C@H](Cc3ccccc3)NC(=O)[C@]23C(=O)NCC(=O)N2CCC[C@H]2C(=O)NC/C=C\C/C=C/C3[C@@H]2O[C@]12C (stereo not given in full) | -0.8 | 0.288 | 0.245 | -0.549 | -0.698 | -0.0417 | -0.2 | -0.28 | -0.177 | -0.246
